# Laboratory results published in PubChem BioAssay AID686979 (National Center for Advancing Translational Sciences (NCATS), 2013).
# “And” between values parts separate entries of the source, which are not always exact repeats. Equal entries are not always repeated. Out of some 420,000 compounds screened, about 50,000 (12%) were called active. Not shown: some 26% with an inconclusive outcome. The call rests on the fitted dose curve; in most records, active means well fitted inhibition curve with a large enough effect; inconclusive means small, poorly fitted or top-dose-only effect; inactive means flat fitted curve, though single readings scatter. This excerpt belongs to a sample that is enriched for actives. Some compounds were tested as several samples or in several runs, with calls that do not always agree.
# Assay: qHTS for Inhibitors of human tyrosyl-DNA phosphodiesterase 1 (TDP1): qHTS in cells in presence of CPT; further: nearly all actives have a fitted effect of over 55% in size
# Details: chicken DT40 Tdp1-/-;hTDP1 cells + 20 nM CPT, ATP luminescence, 48 h; series mostly up to 46.2 µM; activity change, negative = growth inhibition: at the top concentration
# Outline: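 Chicken DT40 Tdp1-/- cells stably complemented with human TDP1 were seeded at 400 cells/well in medium containing 20 nM camptothecin, exposed to pin-transferred compounds, and grown at 37 °C for at least 48 hr. Viability was read as ATP luminescence.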
# On the % scale 0 is the no-effect control and ±100 the full control effect; potency means the concentration at half of the fitted maximal effect.
SMILES,"activity change, negative = growth inhibition",Potency
O=C(Nc1ccc(C(=O)OCc2cc(=O)n3nc(C4CC4)sc3n2)cc1)c1ccc(F)cc1,-12.1% (inactive),–
CC(=O)N1CCN(CC(c2ccccc2)c2ccccc2)CC1,-27.6% (inactive),–
Cc1nc2nc(SCC(=O)NCc3ccco3)nn2c(C)c1Cc1ccccc1,-19.4% (inactive),–
COc1ccccc1C(=O)Nc1nc2nc(-c3ccccc3)cc(=O)n2[nH]1,-23.3% (inactive),–
CC(=O)Nc1ccc(NC(=O)COC(=O)C2CCC(C(C)(C)C)CC2)cc1 (stereo not given),-21.5% (inactive),–
O=C1NC(c2cccc(Cl)c2)Nc2ccccc21 (stereo not given),–,13 µM (active)
Cc1ccccc1SCC(=O)OCC(=O)N1CC(=O)Nc2ccccc21,5.39% (inactive),–
CCOC(=O)N1CCC(Nc2c(NCCN3CCN(c4cccc(Cl)c4)CC3)c(=O)c2=O)CC1,-3.1% (inactive),–
Cc1ccc2nc(COc3cccc(NC(=O)c4ccccc4Cl)c3)cc(=O)n2c1,-18.6% (inactive),–
COc1ccc(CN2C3CCCC2CC(NC(=O)c2cccc(F)c2)C3)cc1 (stereo not given),-14.7% (inactive),–
COc1cc(CCN=Cc2ccccc2O)c([N+](=O)[O-])cc1OC,9.53% (inactive),–
Cc1ccc(Cl)cc1NC(=O)C1CCCN(c2cnccn2)C1 (stereo not given),-25.9% (inactive),–
Cc1cccc(-c2nc3ccccc3c(=O)n2NC(=O)Cc2ccc(Cl)cc2)c1,7.87% (inactive),–
COc1ccc(/C=C(/NC(=O)c2ccco2)C(=O)Nc2ccc(C(C)=O)cc2)cc1,6.29% (inactive),–
CCn1cc(C(=O)NCCO)c(=O)c2cc(F)c(N3CCN(C)CC3)cc21,-4.68% (inactive),–
CCN(Cc1ccccc1)C(=O)Cc1ccc(OC)c(S(=O)(=O)N2CCOCC2)c1,-24.5% (inactive),–
CCOC(=O)Nc1sc(C(=O)N(C)C)c(C)c1C(=O)OCC,-13.3% (inactive),–
CN(C)NC(=O)C(NC(=O)c1ccc(N)cc1)C12CC3CC(CC(C3)C1)C2 (stereo not given),1.22% (inactive),–
COc1ccc(C(F)(F)F)cc1N/C=C\c1nnnn1-c1ccc(C)cc1,-1.88% (inactive),–
Cc1cc2c(cc1C)C(c1cccc(OC(C)C)c1)CC(=O)N2 (stereo not given),–,16.4 µM (active)
COc1cc(OC)cc(C(=O)N[C@H](C(=O)OCC(=O)NC(C)c2ccccc2)C(C)C)c1 (stereo not given in full),-11.1% (inactive),–
O=C(Nc1ccc2c(c1)OCO2)c1ccc(N2C(=O)c3ccccc3C2=O)cc1,-4.6% (inactive),–
O=C(NCc1cccnc1)c1ccccc1NC(=O)c1c(F)cccc1F,-10.2% (inactive),–
Cc1ccc2c(c1)c1c(c(=O)n(-c3ccccc3)c(=O)n1CC(=O)c1ccc(Cl)cc1)n2C,-3.09% (inactive),–
C=CCN1CN(S(=O)(=O)c2ccc(OC)cc2)c2nc3ccccc3nc21,-28.3% (inactive),–
O=C(CCNS(=O)(=O)c1ccccc1)NCCSc1ccc(Br)cc1,-23% (inactive),–
CO[C@H]1[C@@H](O)[C@H](N)[C@@H](O[C@H]2O[C@H]([C@H](C)N)CC[C@H]2N)[C@H](O)[C@@H]1N(C)C(=O)CN,-2.47% (inactive),–

SMILES,"activity change, negative = growth inhibition",Potency
NC(=O)c1ccc(Nc2ccc3c(c2)CCC3)c([N+](=O)[O-])c1,2.21% (inactive),–
O=C(NCc1ccncc1)c1ccc(NS(=O)(=O)c2cccc([N+](=O)[O-])c2)cc1,-13% (inactive),–
CC(C)(C)c1ccc(/C=C/C(=O)Nc2ncccn2)cc1,-28.6% (inactive),–
CC(=O)Nc1cccc(-c2ccnc3c2CC(C)(C(=O)NCc2ccco2)O3)c1 (stereo not given),–,1.03 µM (active)
O=C(CCCC(=O)N1CCN(c2cccc(Cl)c2)CC1)c1ccccc1,–,14.6 µM (active)
COc1ccccc1CCNC(=O)C1CCN(C(=O)/C=C/c2ccccc2)CC1,5.89% (inactive),–
COc1ccc(C23NCCN2C(=O)c2ccccc23)cc1 (stereo not given),21.2% (inactive),–
COC(=O)c1ccc(CNC(=O)Cn2cc(C)c(=O)[nH]c2=O)cc1,0.751% (inactive),–
COc1ccc2nc(SCc3ccccc3)nc(C)c2c1,6.25% (inactive),–
CCc1cc2c(=O)n(-c3ccccc3)c(SCC(=O)O)nc2s1,–,inactive
CC(C)(C)c1ccccc1NC(=O)CN1C(=O)NC2(CCCC2)C1=O,-1.6% (inactive),–
CC(CC(=O)N1CCN(c2ccccc2)CC1)S(=O)(=O)c1ccc2c(c1)NC(=O)CS2 (stereo not given),–,23.1 µM (active)
CCCn1nc2cc(C(=O)NCc3ccccc3)ccc2c1OCC,-13.4% (inactive),–
O=c1c(-c2cccs2)nc2cnc(Oc3ccccc3)nc2n1-c1ccccc1,22.1% (inactive),–
CC(=O)CCC(=O)c1ccc2ccccc2c1,5.57% (inactive),–
Cc1c(C(=O)NCc2ccccc2)cnn1-c1ccccc1,-16.4% (inactive),–
Cc1ccc(S(=O)(=O)N(CC(O)CN2CCCCC2)c2cccc([N+](=O)[O-])c2)cc1 (stereo not given),3.37% (inactive),–
O=C(COC(=O)CNC(=O)C1CCCCC1)Nc1cccc(F)c1,-5.92% (inactive),–
O=C(COc1cc(Cl)c(Cl)cc1Cl)NCCc1ccccn1,2.28% (inactive),–
COc1cccc(N(CC(=O)NCc2ccccc2)C(=O)CCC(=O)Nc2nccs2)c1,-20.2% (inactive),–
CCSc1nc(O)c(C(c2cccc(OC)c2)c2c(O)nc(SCC)[nH]c2=O)c(=O)[nH]1,13.5% (inactive),–
Cn1ncc([N+](=O)[O-])c1C(=O)Nc1cc(Cl)ccc1Cl,13.4% (inactive),–
CC1(C)CN(CCc2ccccc2)C(=O)[C@H]1CC(=O)Nc1ccc(Br)cc1,-10.9% (inactive),–
COc1ccccc1C(=O)NC(CCSC)C(=O)N1CCN(C(C)=O)CC1 (stereo not given),-0.07% (inactive),–
O=C(NCc1ccccc1)c1ccc2c(c1)nc1n2CCCCC1,-4.9% (inactive),–
CCOc1nc(-c2ccc(OC)cc2)ccc1-c1noc(-c2cc(OC)c(OC)c(OC)c2)n1,–,5.17 µM (active)
O=C(CC(n1cncn1)C(Cl)(Cl)Cl)c1ccc([N+](=O)[O-])cc1 (stereo not given),–,16.4 µM (active)

SMILES,"activity change, negative = growth inhibition",Potency
CCOc1ccc(C2c3[nH]c4ccccc4c3CCN2Cc2cn(CC)nc2C)cc1 (stereo not given),-6.24% (inactive),–
O=C(CNC(=O)c1ccccc1F)c1ccc(Br)cc1,11.2% (inactive),–
Cc1cc(C2=NNC(=Nc3ccc(S(=O)(=O)N4CCOCC4)cc3)SC2)c(C)n1CC1CCCO1 (stereo not given),–,5.17 µM (active)
Brc1ccccc1C1Nc2cccc3cccc(c23)N1,-21.6% (inactive),–
COc1cc(/C=C/C(=O)OCC(=O)c2ccccc2)cc(OC)c1OC,-24.3% (inactive),–
O=[N+]([O-])c1ccc(N2CCN(c3ccc(O)cc3)CC2)c(Cl)c1,-70.1% (inactive),–
CC(=O)Nc1ccc(N2C(=O)CC(Sc3nccc(C)n3)C2=O)cc1 (stereo not given),-22.2% (inactive),–
FC(F)(F)c1ccccc1-c1cc(NCc2ccccc2)ncn1,–,7.31 µM (active)
CCCCN(C)CCCNC(=O)c1cc(-c2cccs2)nc2ccccc12,–,29.1 µM (active)
COc1cc(OC)c(C(=O)NNC(=O)c2ccccc2-n2cccc2)cc1OC,-11.7% (inactive),–
CCOc1ccc(-c2cc3nc(C4CCN(C(=O)OC(C)(C)C)CC4)c(C(=O)Nc4ccc(C(=O)OC)cc4)cn3n2)cc1,-25.1% (inactive),–
CCOC(=O)N1CCN(S(=O)(=O)c2ccc3c(c2)C(C)C(=O)N3)CC1 (stereo not given),4.3% (inactive),–
Cn1ccnc1SCC(=O)Nc1ccc2c(c1)OCCO2,15% (inactive),–
CCn1cc(CCC(=O)NCc2ccc(F)cc2)c2ccccc21,–,16.4 µM (active)
COc1cc(OC)cc(-c2nc3nc(C)c(CCC(=O)Nc4ccccc4)c(C)n3n2)c1,–,14.6 µM (active)
COc1ccc(-c2nc3c(s2)CCc2onc(-c4ccc(OC)cc4)c2-3)cc1,–,20.6 µM (active)
Nc1ccccc1N,–,inactive and 4.86 µM (active)
S=C(c1ccccc1)N1CCCC1,11.6% (inactive),–
CC(=O)c1ccccc1NC(=O)COC(=O)C1COc2ccccc2O1 (stereo not given),0.997% (inactive),–
O=C(Oc1cccnc1)c1cc2ccccc2oc1=O,-3.36% (inactive),–
CCN(CC)C(=O)C1CCCN(Cc2cccc(Cl)c2)C1 (stereo not given),-27.2% (inactive),–
C/C=C/C=C/C(=O)OCC(=O)Nc1ccc(Cl)cc1,-3.8% (inactive),–
Cc1cc(C(=O)Nc2c(C)nn(Cc3ccccc3)c2C)on1,2.52% (inactive),–
O=C(c1cc(-c2ccc(Cl)s2)nc2ccccc12)N1CCOCC1,-5.37% (inactive),–
CCOC(=O)c1nn(-c2ccccc2F)c2nc(Nc3ccccc3)cc(=O)n12,-11% (inactive),–
Cc1c(C(=O)NCC2CC2)sc(=O)n1Cc1cccc(F)c1,-13.6% (inactive),–
O=C(NNC(=O)c1ccc(-c2ccccc2)cc1)Nc1ccccc1,-6.03% (inactive),–

SMILES,"activity change, negative = growth inhibition",Potency
Cc1cc(C)cc(N(CC(=O)NC2CCCC2)C(=O)CCC(=O)Nc2nccs2)c1,0.0142% (inactive),–
Cc1cc(C(=O)Nc2c(C)n(C)n(-c3ccccc3)c2=O)cs1,-15% (inactive),–
Cc1cc(NC(=O)CN2C(=O)NC(CC(C)C)C2=O)no1 (stereo not given),1.11% (inactive),–
Cc1cccc(S(=O)(=O)c2cn(Cc3ccccc3)c3cc(N4CCOCC4)c(F)cc3c2=O)c1,–,6.51 µM (active)
Cc1ccccc1Cn1nc(C)c(NC(=O)C(F)(F)F)c1C,7.52% (inactive),–
COc1ccc(-c2noc(CN(C)S(=O)(=O)c3ccc(C)cc3)n2)cc1,–,16.4 µM (active)
CCCC(=O)Nc1ccc2oc(-c3ccc(O)c(Br)c3)nc2c1,-15.1% (inactive),–
COc1ccccc1CNC(=O)C1CCN(C(=O)[C@@H]2Cc3ccccc3CN2)CC1,-4.36% (inactive),–
C[C@H](CO)N1C[C@H](C)[C@H](CN(C)C(=O)c2ccncc2)OCc2ccccc2-c2c(n(C)c3ccccc23)C1=O,-22.7% (inactive),–
COP1(=O)C[C@@H](O)[C@@H](O)[C@@H](COCc2ccccc2)O1 (stereo not given in full),13.7% (inactive),–
COc1ccc(S(=O)(=O)N2CCN(C(=O)c3cc(C)oc3C)CC2)cc1,0.208% (inactive),–
CNc1nc(-c2ccccc2)cc(-c2ccccc2)n1,2.21% (inactive),–
Cc1cccc(-n2c(SCC(=O)Nc3cccc(S(=O)(=O)NC4=NCCCCC4)c3)nc3ccccc3c2=O)c1C,–,5.17 µM (active)
COc1cccc(-c2nc(CS(=O)(=O)CC(=O)N3CCN(c4cc(C)ccc4C)CC3)c(C)o2)c1,–,3.26 µM (active)
COc1ccc(CC(=O)NCc2nnc(SCC(=O)Nc3nccs3)n2C)cc1,-10.1% (inactive),–
CC(C)CNC(=S)NNC(=O)c1nn(C)cc1Cl,0.207% (inactive),–
O=c1c2ccccc2nc2n1C(CSc1ccc(Cl)cc1)CN2 (stereo not given),-1.74% (inactive),–
CCOc1cccc(/C=C/c2ccc3ccccc3n2)c1OC(C)=O,–,18.4 µM (active)
O=C(CN1CCN(c2ccc(F)cc2)CC1)Nc1ccccc1,-6.14% (inactive),–
Cn1cc(CCC(=O)N2CCCC(C(=O)c3ccc(C(C)(C)C)cc3)C2)cn1 (stereo not given),–,25.9 µM (active)
CCOC(=O)N1CCc2c(sc3c2c(=O)n(Cc2ccccc2)c(=O)n3CC(=O)Nc2cccc(C)c2)C1,-5.93% (inactive),–
CNCC(O)CN1CCN(c2ccccc2OC)CC1 (stereo not given),-3.99% (inactive),–
O=C(COc1ccc(Br)cc1)OCC(=O)c1ccc[nH]1,-2.95% (inactive),–
CCCn1nc(C(=O)OCc2nc(N)nc(Nc3ccccc3C)n2)c2ccccc2c1=O,-16.3% (inactive),–
